# The list is not random: actives were taken first. Their share in the collection is about 1.2%.
# Apoferritin bind: candidate novel general anesthetic via apoferritin binding | AID 485281 | actives 0.074% (n = 350,000) | apoferritin/1-aminoanthracene competitive binding, fluorescence | Potency, µM (top dose mostly 77.5 µM), without a hit: at the top dose activity change, negative = displacement, hits mostly inhibitors; note: % is set by controls: 0 for no effect and ±100 for the full control effect; nearly all actives have a fitted effect of over 20% in size
# Target sequence (P02791 2-175 limits assumed): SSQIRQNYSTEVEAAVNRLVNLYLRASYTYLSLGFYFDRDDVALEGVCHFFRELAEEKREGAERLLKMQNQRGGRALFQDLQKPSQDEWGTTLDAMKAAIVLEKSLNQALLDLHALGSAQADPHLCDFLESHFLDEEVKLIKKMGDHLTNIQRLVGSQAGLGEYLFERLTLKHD
#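 Steps: apoferritin (10 uM) was premixed with half-saturated 1-AMA in PBS, compounds were pin-transferred, plates stood 10 min at room temperature, fluorescence was read at 380/535 nm, and curves were fitted with a Hill equation.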
# ERG-DNA inh: ERG Ets/DNA interaction inhibition. Potency, µM (series often up to 76.9 µM), for inactives: top-dose FP activity, negative = inhibition, usual class: inhibitors. fluorescence polarization, His-ERG Ets domain / labelled DNA. actives 0.028% (n = 370,000). AID 624246. P11308; active = well fitted inhibition curve with a large enough effect in the polarisation, with a control signal flat; inconclusive = small, poorly fitted or top-dose-only effect, or effect the other way, or a change in a side signal; inactive = no such curve, though single readings can be large or run the other way; the % refers to the polarisation;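 note: polarization taken with two DNA probes labelled with fluorescein and Texas red; % of control where 0% means no effect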
#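 His-tagged ERG Ets domain (1 uM in the protein solution; 300mM KCl, 50mM Tris-HCl, 1mM EDTA, 1mM DTT, pH 7.5) received compound, then a probe mix of 5 nM fluorescein-DNA and 100nM Texas-615-DNA. Fluorescence polarization was read for both dyes.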
# GoLoco inh red: RGS12 GoLoco-Gai1 interaction inhibition; P63096; Gai1:RGS12 GoLoco peptide FP, rhodamine, 10 min; Potency, µM (highest dose often 61.6 µM), for inactives: at the highest dose activity, negative = inhibition, most hits filed as inhibitors; actives 0.44% (n = 230,000); AID 880; active = well fitted inhibition curve with a large enough effect, not every such curve was filed as active; inactive = no such curve, though single readings can be large or run the other way; note: % is set by controls: 0 for no effect and ±100 for the full control effect; nearly all actives have a fitted effect of over 30% in size
# Target sequence (P63096 whole entry, looked up): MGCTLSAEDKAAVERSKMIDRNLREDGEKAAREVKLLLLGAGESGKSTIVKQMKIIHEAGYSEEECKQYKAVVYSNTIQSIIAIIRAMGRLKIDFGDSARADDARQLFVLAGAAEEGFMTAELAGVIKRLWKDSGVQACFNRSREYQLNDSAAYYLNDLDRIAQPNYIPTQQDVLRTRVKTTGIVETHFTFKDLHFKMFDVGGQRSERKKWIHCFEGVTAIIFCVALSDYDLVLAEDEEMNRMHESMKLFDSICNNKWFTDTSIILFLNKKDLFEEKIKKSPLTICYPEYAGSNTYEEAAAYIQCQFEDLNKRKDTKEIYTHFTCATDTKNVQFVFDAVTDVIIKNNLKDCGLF
# BRCA1 expr up: increases BRCA1 expression; actives 1.1% (n = 380,000); MCF7-BRCA1-FFLuc reporter, luminescence, 48 h; response scale: scaled: vehicle 0%, 10 µM genistein 100%; Potency, µM (doses to about 46.1 µM), without a hit: at the highest dose activation, actives largely listed as activators; note: nearly all actives have a fitted effect of over 80% in size
#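 Quantitative HTS in MCF7 cells stably reporting BRCA1 expression via firefly luciferase. Compound treatment lasts 48 h at 37 °C in phenol-red free MEM. Activation is expressed relative to genistein at 10 microM and DMSO.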
# * hit, by the source's call; ? = inconclusive; . = no result given; [ ] = dose if it differs, or a comment. Unless noted, calls come from the whole dose curve; as a rule, active = well fitted curve in the direction sought with a large enough effect; inconclusive = small, poorly fitted or top-dose-only effect, or another doubt; inactive = no such curve, though single readings can be large; an effect the other way counts as inactive or inconclusive. Potency is the fitted concentration of half-maximal effect.
SMILES,Apoferritin bind,ERG-DNA inh,GoLoco inh red,BRCA1 expr up
S=C(NN=Cc1ccc2c(c1)OCO2)NN=Cc1ccc2c(c1)OCO2,.,-5%,.,3%
COc1ccc2[nH]c3c4c(ccc3c2c1)C(=O)C=CC4=O,4%,44%,22µM*,-93%
COc1ccc(CCn2c3c(c(=O)[nH]c2=O)C(NC(=O)c2ccccc2)(C(F)(F)F)C(=O)N3)cc1OC (stereo not given),1%,-5%,.,.
O=C(/C=C/Nc1ccc(F)cc1F)c1cccs1,-14%,-2%,27%,0%
O=C(CSc1ccc(Cl)cc1)N1CCOCC1,-7%,1%,3%,92%
CCCC(C)NS(=O)(=O)c1ccc(OC)c(C)c1 (stereo not given),16µM*,5%,1%,0%[1.84 µM]
CC(=O)Oc1ccc(-c2cc3ccccc3oc2=O)cc1,.,-1%,.,13µM*
C/C(N)=C(/C#N)C(=O)COC(=O)CC1CCCC1,?,-8%,9%,6%
COCc1cc(C)nc2sc(C(=O)Nc3ccc(OC)cc3)c(N)c12,34%,0%,.,85%
CCC1=C(C[C@H]2NCCc3ccccc32)C[C@@H]2c3cc(OC)c(OC)cc3CCN2C1,.,.,1%[14.2 µM],.
NC(N)=NC[C@@H]1COC2(CCCCC2)O1,-3%[29.3 µM],.,6%[21.6 µM],.
O=C(c1ccco1)n1nc(-c2ccccc2)nc1NCc1ccc(F)cc1,0%,0%,.,9%
O=C1OCCC1N(C(=O)C1CC1)c1cccc(Cl)c1 (stereo not given),2%,.,.,.
Brc1cccc[n+]1CCCCCC[n+]1ccccc1Br,.,.,.,-13%
S=c1[nH]cnc2sc(-c3ccccc3)cc12,-11%,3%,1%,11µM*
Nc1ccc2oc(=O)c3ccccc3c2c1,-9%,21%,-2%,11µM*
C[n+]1cccc(CNC(=O)/C=N/O)c1,-4%,-2%,14µM*,-26%
Cc1ccc2c(c1)C(c1ccncc1)=NNC(c1ccccc1)=N2,-16%,1%,19%,0%
C/C(=N\OCC(=O)NCC(F)(F)F)c1cc2ccccc2o1,-2%,.,5%,13µM*
O=C(COc1ccc(Cl)cc1Cl)NCc1ccco1,-6%,-1%,-135%,10µM*
COC(=O)c1c(-c2ccc(C)cc2)csc1NC(=O)C1CC=CCC1C(=O)O (stereo not given),-2%,1%,1%,11µM*
O=C(Cc1ccc(Br)cc1)NO,.,.,.,0%
O=C(Nc1ccc2c(c1)OCCO2)N1CCN(Cc2ccccc2)CC1,-4%,13%,6%,13µM*
CCCN1CNc2c(c(=O)[nH]c(=S)n2CCc2c(OC)cccc2OC)C1,.,.,.,29%
Cc1ccc(-n2ncc(Cl)c2C(=O)NCc2ccccc2)cc1,-10%,2%,.,11µM*
SMILES,Apoferritin bind,ERG-DNA inh,GoLoco inh red,BRCA1 expr up
CC1CCCC(C)N1C(=O)Cn1cc(/C=C2/C(=O)Nc3ccccc32)c2ccccc21 (stereo not given),?,-3%,6.3µM*,-66%
COc1cccc2oc3ccc(C#CC4(N)CCCCC4)cc3c(=O)c12,105%,-15%,.,7.9µM*
O=C(Nc1ccc2c(c1)OCO2)c1ccc2sc([C@@H]3O[C@H](CO)[C@@H](O)[C@H]3O)nc2c1,.,.,.,3.2µM*
Cn1cccc1CNC(=O)Nc1ccc(Cl)c(Cl)c1,-23%,9%,-12%,2.2µM*
Cc1cccc(OCCNc2ccc(C(F)(F)F)cc2[N+](=O)[O-])c1,-10%,0%,11%,3.2µM*
CCCCCCCC[n+]1cccc(C(=O)N(CC)CC)c1,1%,13%,-2%,2%
Cn1cc(Cl)c(C(=O)OCC(=O)Nc2nc(-c3ccc(Br)cc3)cs2)n1,-5%,-1%,13%,11µM*
Cc1c(C(=S)Nc2ccccc2)cnn1-c1ccc([N+](=O)[O-])cc1,5%,1%,9%,-30%
CCOC(=O)N1CCc2c(sc3ncn(Cc4ccc(F)cc4)c(=O)c23)C1,-5%,37%,9%,-17%
COC(=O)N/N=C\c1ccc(OC(=O)c2ccco2)cc1,0%,-1%,4%,8%
CC(=O)Nc1ccc2nc(-c3cccn3C)[nH]c2c1,-3%,-5%,.,91%
[ClH+][Cu][ClH+].[Cu].[OH2+]c1ccc2ccccc2c1CN1CCCCC1.[OH2+]c1ccc2ccccc2c1CN1CCCCC1,.,.,-17%[14.2 µM],.
CN(C(=O)c1ccc2c(Cl)c3c(nc2c1)CCC3)c1ccccc1,?,-4%,15%,6.3µM*
Cc1cccc(C=NOCCc2ccccc2)n1,.,19%,.,10µM*
O=C(c1ccccc1)C(I)(I)N1CCOCC1,.,.,.,14%
CCCNC(=O)CSc1nccn1Cc1ccc(OC)cc1,-14%,6%,8%,-15%
NCCCCCc1cnc[nH]1,-10%,.,5%,.
COc1ccc(Cl)cc1NC(=S)NC(=O)c1ccc2c(c1)OCO2,.,-4%,.,-23%
Cc1ccc(OCc2csc(N)n2)cc1,-24%,-3%,-7%,5µM*
COc1ccc(C2Nc3ccccc3C(=O)N2Cc2ccccc2)cc1COc1ccc([N+](=O)[O-])cc1 (stereo not given),.,.,.,0%
CC(=O)N(C)c1ccc(N=NC2C(=O)N(C(N)=S)N=C2C)cc1 (stereo not given),-24%,-15%,.,4µM*
O=C(Nc1ccc2c(c1)OCO2)c1ccc2sc([C@H]3C[C@H](O)[C@@H](CO)O3)nc2c1,.,.,.,8.9µM*
N#Cc1c(N2CCOCC2)nsc1-c1ccc(C(F)(F)F)cc1,0%,8%,5%,5µM*
Cn1cccc1-c1nc2ccc(NC(=O)c3cccs3)cc2[nH]1,-10%,0%,9%,?
C[N+]1(CC2COC3(CCCCC3)O2)CCCC1 (stereo not given),2%,13%,10µM*,-8%
SMILES,Apoferritin bind,ERG-DNA inh,GoLoco inh red,BRCA1 expr up
COc1cc(C(=O)N2CCN(CCc3ccccn3)CC2)cc(OC)c1OC,-10%,8%,.,.
Oc1ccc(-c2csc(Nc3ncccn3)n2)cc1O,-6%,7%,11%,?
CC1(C)[C@@H]2CC[C@]1(CC(=O)O)[C@H](Cl)C2,.,.,7%[14.2 µM],.
O=C(O)[C@@H]1[C@@H](C(=O)NCc2cccnc2)[C@@H]2C=C[C@@H]1O2,.,.,-3%[14.2 µM],.
Cc1ccccc1Nc1nc(N)nc(CSCc2c(C)noc2C)n1,-11%,-7%,5%,-23%
O=C1C(=O)C(c2cc(O)c(O)c(O)c2)Oc2cc(O)cc(O)c21 (stereo not given),.,.,.,0%
CCOC(=O)c1cnc(SCc2ccc(C)cc2)nc1N,4%,-4%,9%,7.1µM*
COc1ccc(C2CC(c3ccccc3)Oc3cc(C)c(Cl)c(C)c32)cc1 (stereo not given),14%,.,.,.
Cn1c(-c2ccc(CN3CCCCC3)o2)nc2ccccc21,-10%,2%,2%,3.2µM*
O=C(Nc1ccc2c(c1)OCCO2)c1cccc(S(=O)(=O)N2CCOCC2)c1,-16%,-8%,3%,10µM*
O=c1c2c3c(sc2ncn1Cc1ccc(F)cc1)CCC3,25µM*,12%,64%,1%
c1ccc(CSCc2cn3ccsc3n2)cc1,4%,-10%,10%,8.9µM*
COc1ccccc1NC(=O)C(=O)/C=C(\O)c1ccccc1,-5%,-7%,12%,2.8µM*
O=S(=O)(NCCNCC=Cc1ccc(Br)cc1)c1cccc2cnccc12,.,.,.,-41%
Cc1ccc(S(=O)(=O)C/N=C(/NC(=S)N(c2ccccc2)c2ccccc2)c2ccccc2)cc1,14µM*,.,-2%,0%
CC1=CC(O)=NS(=O)(=O)O1,.,.,.,15%
CCC[C@@H]1NC(=O)[C@@H](NC(C)=O)CSSC[C@@H](C(N)=O)NC(=O)CNC(=O)[C@H](Cc2c[nH]c3ccccc23)NC(=O)[C@H](CCCN=C(N)N)NC(=O)[C@H](Cc2ccc3ccccc3c2)NC(=O)[C@H](Cc2cnc[nH]2)NC(=O)[C@H](CCCN=C(N)N)NC1=O,-11%,.,.,.
CCOc1ccc(C2C(C(=O)Nc3ccc(C)cc3C)=C(C)Nc3c(C(=O)Nc4ccc(C)cc4)cnn32)cc1OC (stereo not given),?,0%,.,.

# From PubChem
